Experiments:
Assay in all cases: PBM binding z-score (relative to random genomic background probes); higher = stronger binding; sequences stand for … in GC…GCGATTGACAGCGTAGAATGAAGG
[1] = test system: FXR:RXRa (NR concentration 270 nM, RXRa partner concentration 90 nM)
In short: (§1)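 Custom Agilent 4×180K protein-binding microarrays carried double-stranded probes, each with a 34-nt variable region. These regions held direct-repeat seeds, single-nucleotide variants, half-site ablations and random human genomic background sequences. Ligand-free nuclear receptor dimers were incubated on the arrays for 1 h, antibodies against each partner (one per run) detected binding, and scanned fluorescence was regression-normalized. Binding z-scores take the random background probes as reference.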

[2] = test system: LXRa:RXRa (NR concentration 270 nM, RXRa partner concentration 90 nM)
In short: as §1

[3] = test system: LXRa homodimer (NR concentration 270 nM)
In short: as §1

[4] = test system: LXRb:RXRa (NR concentration 270 nM, RXRa partner concentration 90 nM)
In short: as §1

[5] = test system: LXRb homodimer (NR concentration 270 nM)
In short: as §1

[6] = test system: PPARa:RXRa (NR concentration 270 nM, RXRa partner concentration 90 nM)
In short: as §1

[7] = test system: PPARg:RXRa (NR concentration 180 nM, RXRa partner concentration 90 nM)
In short: as §1

[8] = test system: PPARg:RXRa 270nM:90nM, anti-RXR (NR concentration 270 nM, RXRa partner concentration 90 nM)
In short: as §1

[9] = test system: PPARg:RXRa 30nM:10nM, anti-RXR (NR concentration 30 nM, RXRa partner concentration 10 nM)
In short: as §1

[10] = test system: PPARg:RXRa 90nM:30nM, anti-RXR (NR concentration 90 nM, RXRa partner concentration 30 nM)
In short: as §1

[11] = test system: PPARg:RXRa DBDmut IVT, anti-RXR (DBD mutation: RXRa K156A/R161A, NR concentration 270 nM, RXRa partner concentration 90 nM)
In short: as §1

[12] = test system: PPARg:RXRa IVT, anti-PPARg (NR concentration 270 nM, RXRa partner concentration 90 nM)
In short: as §1

[13] = test system: PPARg DBDmut:RXRa IVT, anti-PPARg (DBD mutation: PPARg1 K132A/R137A, NR concentration 270 nM, RXRa partner concentration 90 nM)
In short: as §1

[14] = test system: PPARg DBDmut IVT, anti-PPARg (DBD mutation: PPARg1 K132A/R137A, NR concentration 270 nM)
In short: as §1

[15] = test system: PPARg homodimer (NR concentration 180 nM)
In short: as §1

[16] = test system: PXR:RXRa (NR concentration 270 nM, RXRa partner concentration 90 nM)
In short: as §1

[17] = test system: PXR homodimer (NR concentration 270 nM)
In short: as §1

[18] = test system: RARa:RXR (NR concentration 270 nM, RXRa partner concentration 90 nM)
In short: as §1

[19] = test system: RARa homodimer (NR concentration 270 nM)
In short: as §1

[20] = test system: RARb:RXRa (NR concentration 270 nM, RXRa partner concentration 90 nM)
In short: as §1

Sequence	PBM binding z-score [1]	PBM binding z-score [2]	PBM binding z-score [3]	PBM binding z-score [4]	PBM binding z-score [5]	PBM binding z-score [6]	PBM binding z-score [7]	PBM binding z-score [8]	PBM binding z-score [9]	PBM binding z-score [10]	PBM binding z-score [11]	PBM binding z-score [12]	PBM binding z-score [13]	PBM binding z-score [14]	PBM binding z-score [15]	PBM binding z-score [16]	PBM binding z-score [17]	PBM binding z-score [18]	PBM binding z-score [19]	PBM binding z-score [20]
CATACTAGGTCACGAAAGGTCAAAGTCGAATGAC	7.5	8.25	8.77	7.29	3.6	6.39	9.53	7.93	6.31	8.01	7.83	8.34	2.56	1.91	3.01	7.08	3.85	7.57	4.19	5.65
TCGAGTACGTTAGTCGGGGCATTCAGCCAACATA	-0.454	-0.474	-0.665	0.0371	-1.12	0.167	-0.163	0.223	0.88	0.775	0.607	-0.44	-0.411	-0.712	-0.34	-0.0967	-0.478	-0.134	-0.667	0.019
ATATGTAGCTTACATCCGGGTCATTCAGGCTATG	1.18	1.36	0.618	1.73	0.372	2.39	0.959	0.733	0.448	0.268	0.48	1.48	1.08	0.976	0.783	2.42	1.38	2.54	0.0612	1.31
TTACCAAGGTGACGGTCGTTGATCCCTCTGTAGA	1.07	0.963	-0.313	0.464	-0.534	1.5	0.654	1.29	0.738	0.929	2.39	3.64	0.228	-0.126	0.25	0.252	-0.877	0.759	-0.412	1.82
CCGACAGGGGCAAGGTTACCATAACGCACAGCCA	0.485	0.975	-0.0477	0.737	-0.848	1.49	1.32	0.765	0.0629	0.378	-0.0279	0.0813	-0.56	-0.66	0.577	0.585	0.0826	1.26	0.048	2.1
CGAACTAGGTCTTTGACAGGACAGTGAATAGTAA	-0.13	0.047	-0.136	-0.238	-0.525	0.769	0.674	0.585	0.162	0.43	4.79	3.63	0.956	0.308	0.0171	-0.285	-0.19	0.0375	-0.136	0.0398
TCTAGTAGGCCAGAGGGTCACTCAAGAGGTACGG	0.984	1.06	-0.235	1.23	-0.774	3.17	4.36	5.3	4.21	5.28	3.6	4	-0.235	0.392	0.62	1.76	-0.532	2.51	-0.0158	2.37
CCGAGTAGGTTATGGGGCAATCAGGCAACGGTGA	0.219	0.461	0.13	0.86	-0.142	2.37	3.61	4.62	2.23	4.39	3.71	3.81	-0.0155	-0.785	0.948	0.118	-0.0981	0.631	0.26	1.11
ATATGTAGTTTAGCTGGGGTCATTCAGACTAGGC	4.14	4.3	2.38	4.58	1.66	4.45	1.66	2.42	0.899	1.87	1.04	1.41	1.71	2.11	1.95	5.98	3.93	5.81	1.36	2.74
CCTACTGGGCCAAAAAGGTCATTAATGCCGATAA	2.98	3.74	2.97	4.21	0.494	4.39	2.98	3.7	1.44	2.96	3.72	3.94	0.336	0.139	3.45	4.39	3.17	5.01	1.3	3.64
GCGACTTGGGCAAAGCAGGTTACCATAAGGTTGG	-0.371	-0.57	-0.467	-0.537	-1.29	0.243	0.451	-0.351	-0.654	-0.41	-0.00446	-0.245	-0.728	-1.56	-0.641	-0.189	-0.923	0.287	-1.35	-0.0319
CCTACTGGGCCAAAAAGGTCCTTGATGCCGATAA	-0.386	-0.565	-0.584	-0.39	-0.811	0.631	0.195	0.889	-0.0812	0.211	3.01	2.44	-0.992	-1.33	-0.196	-0.29	-0.721	-0.161	-0.376	0.177
GGAACGAGGCCAAGTTGATAGCAGAGTTTGATGG	-0.211	-0.562	-0.768	-0.914	-0.878	0.0938	0.353	0.159	-0.422	-0.286	1.98	0.981	-1.22	-0.68	-0.613	-0.452	0.241	-0.778	-0.416	1.36
TTACCAAGGTGAAGCTCGTTGATCCCTCTGTAGA	0.0851	-0.0821	-1.1	-0.274	-1.24	1.09	-0.0345	0.378	0.125	0.429	1.63	2.34	-0.257	-0.63	-0.515	-0.27	-0.88	0.172	-0.72	1.29
TCGAGGAGGTTAGGGGCATTCAGAATGGCGTCGA	1.12	0.91	-0.0426	1.71	0.134	1.94	0.354	1.08	1.19	1.09	1.17	0.304	-0.348	-0.472	1.01	1.03	0.679	0.889	0.232	1.62
ACTTACGGGTCAACGTGGTTATAGCACGCGTATA	6.4	4.01	0.422	3.75	0.534	5.52	5.08	5.39	1.88	4.03	3.4	3.77	1.64	1.34	2.74	3.45	0.0483	4.28	1.23	4.02
CAGCCTAGGTCAGGGCCAGAATAGGAGGAACGTT	1.68	0.905	-0.589	0.734	-1.02	2.04	1.06	0.725	-0.241	0.0702	1.51	1.55	-0.6	-1.51	0.276	0.146	-0.618	0.927	-0.25	3.49
ACTATTAGTTGACTTAGGGCAATCGATACGACGC	0.199	0.203	0.0491	0.176	0.464	-0.0585	0.814	0.195	0.373	0.365	0.335	0.292	1.13	0.914	0.761	0.304	0.241	0.866	0.707	0.668
ACAGACAGGTGATGAAGGTAACTTAGGCTATCAT	-0.131	-0.0415	-0.322	0.0367	-0.119	0.169	0.55	-0.195	-0.0102	-0.0594	0.373	0.171	0.414	0.165	0.0231	-0.0368	-0.316	0.217	0.132	0.163
ACTTACGGGTCAACGAGGTTATAACACGCGTATA	7.16	5.41	1.28	5.13	1.29	5.9	5.93	5.54	2.6	4.07	3.68	4.21	3.33	2.76	4.28	5.81	4.42	5.84	2.39	4.37
TGCCAAAGTTCAAAGGTAACGTAAGTATCCACAC	7.28	6.4	4.65	4.85	1.81	5.9	7.61	7.16	4.42	6.78	-0.203	3.58	0.542	1.37	4.73	6.14	4.67	7.24	1.95	5.19
CCTAGCAGGCCAATCTGGGTAACTCAAGGCTTGA	-0.2	-0.684	-0.736	-0.904	-0.796	0.0569	-0.0846	-0.366	-1.08	-0.958	2.34	2.01	-1.19	-0.9	-0.78	-0.754	-0.707	-0.329	-0.678	-0.071
ACTACAGGGTCATCGTAGGCCAGAGTACGCACAG	6.89	5.5	0.216	4.08	0.987	5.89	5.88	5.25	2.32	3.77	1.66	3.47	2.18	1.55	1.49	4.76	0.458	4.67	0.217	4.45
CGAACTAGGACAGAACAGGACAGTGAAGGATGAT	-0.286	-0.561	-0.364	-0.706	-0.58	-0.0263	1.23	0.13	0.00825	0.0847	3.37	2.51	0.329	1	-0.301	-0.366	-0.302	-0.649	0.312	0.117
TCAAATAGGTAAACAGGTGAAAGTCCGTAAGTTA	0.954	0.935	0.164	0.968	-0.112	2.28	2.64	3.76	4.64	4.28	4.13	3.99	0.833	0.995	1.07	0.682	0.0929	1.16	1.7	0.892
TCATATAGGTAAACAAGTGAAAGTCCGTAAGTTA	1.87	1.33	0.256	1.17	0.297	1.58	1.4	2.55	4.08	2.98	3.94	2.87	1.04	0.969	0.811	0.871	0.525	0.876	1.3	0.893
CAAACTAGGTCAAGAGGACAAAGTCCGCTTCCCG	3.92	2.83	1.1	1.67	0.143	4.69	7.86	6.69	4.57	6.62	8.17	8.27	2.16	2.91	1.84	1.37	0.291	2.12	0.947	4.37
CAGCCTAGGTCAGGGCCAGTATCGGAGGAACGTT	1.55	0.907	-0.258	0.354	-1.03	1.91	0.418	0.759	-0.713	0.129	1.72	1.55	-1.42	-1.35	0.632	0.107	-1.08	0.761	-0.159	3.54
GCTATTAGTTGAAATGGCAACCGAATGATTCTCG	-0.365	-0.424	-0.152	-0.394	-0.166	-0.14	0.344	0.398	0.213	0.114	0.598	-0.104	0.641	0.526	0.501	-0.119	0.359	-0.166	0.404	-0.346

Reference: the supplement of paper PMC6555819
